In the supplement of paper PMC11732987, “Enantioselective OTUD7B fragment discovery through chemoproteomics screening and high-throughput optimisation” (Communications Chemistry, 2025):

Assays:
Experiment in all cases: log2 ratio of Biotin-Ahx-Ub-VS probe labelling (fragment/DMSO); higher = less target engagement (more negative = stronger competition), active = hit call of the paper (q ≤ 0.05, log2 ratio ≤ -1)
Settings in all cases: compound concentration: 200 uM; treatment time: 3 h
ALG13 = biological target: T1, ALG13 (UniProt Q9NP73)
T1 sequence (whole entry): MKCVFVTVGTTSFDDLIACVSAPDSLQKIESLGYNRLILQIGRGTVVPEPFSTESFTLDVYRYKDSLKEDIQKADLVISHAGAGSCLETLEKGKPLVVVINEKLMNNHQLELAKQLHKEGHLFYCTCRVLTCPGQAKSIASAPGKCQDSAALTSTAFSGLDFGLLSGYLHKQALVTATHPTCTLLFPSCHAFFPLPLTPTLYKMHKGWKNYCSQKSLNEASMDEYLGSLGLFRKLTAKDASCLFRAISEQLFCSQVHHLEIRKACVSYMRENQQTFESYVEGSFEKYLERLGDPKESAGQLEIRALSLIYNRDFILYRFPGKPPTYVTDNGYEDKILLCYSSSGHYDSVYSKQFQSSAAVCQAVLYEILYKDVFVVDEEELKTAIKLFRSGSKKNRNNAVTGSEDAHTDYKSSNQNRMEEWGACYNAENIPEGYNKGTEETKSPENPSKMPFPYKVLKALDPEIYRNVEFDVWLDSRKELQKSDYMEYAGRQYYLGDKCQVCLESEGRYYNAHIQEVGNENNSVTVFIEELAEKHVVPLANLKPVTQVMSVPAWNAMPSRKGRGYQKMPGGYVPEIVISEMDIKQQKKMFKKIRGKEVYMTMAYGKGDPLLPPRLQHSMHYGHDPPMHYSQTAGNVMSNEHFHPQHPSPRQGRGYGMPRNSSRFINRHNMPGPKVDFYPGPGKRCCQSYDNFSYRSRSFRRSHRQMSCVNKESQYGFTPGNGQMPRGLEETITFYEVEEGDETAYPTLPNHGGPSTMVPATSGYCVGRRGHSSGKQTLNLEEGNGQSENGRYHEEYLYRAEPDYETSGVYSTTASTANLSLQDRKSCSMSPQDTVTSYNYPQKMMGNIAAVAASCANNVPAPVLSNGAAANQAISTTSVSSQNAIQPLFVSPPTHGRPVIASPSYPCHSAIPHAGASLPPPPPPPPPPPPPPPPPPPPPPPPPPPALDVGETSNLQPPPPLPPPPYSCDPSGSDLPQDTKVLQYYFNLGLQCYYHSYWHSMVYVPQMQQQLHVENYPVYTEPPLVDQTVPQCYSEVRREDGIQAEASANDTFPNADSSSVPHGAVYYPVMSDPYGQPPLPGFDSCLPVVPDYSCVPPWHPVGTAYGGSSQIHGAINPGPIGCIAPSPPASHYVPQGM
How it was run: (§1)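 HEK293T lysate (495 µg per sample, in Tris/CHAPS/IGEPAL buffer with protease inhibitors) was exposed in triplicate for 3 h to fragment at 200 µM or to vehicle, then to Biotin-Ahx-Ub-VS at 0.5 µM final for 1 h. Labelled DUBs were enriched on NeutrAvidin, digested with LysC and trypsin, and analysed by diaPASEF LC-MS/MS. Spectronaut label-free quantities were normalised to the global median, and values are average log2 ratios of fragment over vehicle from an unpaired t-test. Only proteins with ≥2 unique peptides were used.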

ATXN3 = ATXN3 (UniProt P54252)
Chain of ATXN3 (P54252 whole entry): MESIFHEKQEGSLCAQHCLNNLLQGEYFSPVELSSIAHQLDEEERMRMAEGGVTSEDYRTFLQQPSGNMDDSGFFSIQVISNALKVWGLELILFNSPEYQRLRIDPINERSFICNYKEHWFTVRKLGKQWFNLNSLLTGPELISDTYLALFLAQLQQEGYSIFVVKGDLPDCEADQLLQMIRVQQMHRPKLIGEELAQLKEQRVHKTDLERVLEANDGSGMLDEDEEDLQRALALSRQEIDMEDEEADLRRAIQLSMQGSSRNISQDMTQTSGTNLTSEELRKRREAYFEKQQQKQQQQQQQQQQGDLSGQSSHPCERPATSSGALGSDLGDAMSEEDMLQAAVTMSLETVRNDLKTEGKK
How it was run: as §1

BAP1 = biological target: T2, BAP1 (UniProt Q92560)
T2 sequence (whole entry): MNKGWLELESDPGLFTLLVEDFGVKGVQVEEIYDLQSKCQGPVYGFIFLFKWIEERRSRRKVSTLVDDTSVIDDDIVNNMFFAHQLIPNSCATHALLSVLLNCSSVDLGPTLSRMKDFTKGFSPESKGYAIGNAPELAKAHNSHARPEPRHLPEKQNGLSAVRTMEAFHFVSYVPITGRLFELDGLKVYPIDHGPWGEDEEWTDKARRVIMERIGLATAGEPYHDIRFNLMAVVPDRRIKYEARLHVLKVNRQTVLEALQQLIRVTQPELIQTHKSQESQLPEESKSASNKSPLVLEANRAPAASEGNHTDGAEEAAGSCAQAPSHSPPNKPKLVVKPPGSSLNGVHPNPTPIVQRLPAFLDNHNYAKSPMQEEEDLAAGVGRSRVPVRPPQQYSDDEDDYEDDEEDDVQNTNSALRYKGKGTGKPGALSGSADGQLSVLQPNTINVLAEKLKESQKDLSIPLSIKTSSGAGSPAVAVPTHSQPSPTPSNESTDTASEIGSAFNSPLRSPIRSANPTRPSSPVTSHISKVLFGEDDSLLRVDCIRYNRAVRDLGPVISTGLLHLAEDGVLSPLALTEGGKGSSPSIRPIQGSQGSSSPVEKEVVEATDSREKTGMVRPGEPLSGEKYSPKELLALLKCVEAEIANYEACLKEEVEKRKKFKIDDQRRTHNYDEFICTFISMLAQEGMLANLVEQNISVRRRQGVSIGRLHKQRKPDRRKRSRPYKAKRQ
How it was run: as §1

EIF3F = EIF3F (UniProt O00303)
Chain of EIF3F (O00303 whole entry): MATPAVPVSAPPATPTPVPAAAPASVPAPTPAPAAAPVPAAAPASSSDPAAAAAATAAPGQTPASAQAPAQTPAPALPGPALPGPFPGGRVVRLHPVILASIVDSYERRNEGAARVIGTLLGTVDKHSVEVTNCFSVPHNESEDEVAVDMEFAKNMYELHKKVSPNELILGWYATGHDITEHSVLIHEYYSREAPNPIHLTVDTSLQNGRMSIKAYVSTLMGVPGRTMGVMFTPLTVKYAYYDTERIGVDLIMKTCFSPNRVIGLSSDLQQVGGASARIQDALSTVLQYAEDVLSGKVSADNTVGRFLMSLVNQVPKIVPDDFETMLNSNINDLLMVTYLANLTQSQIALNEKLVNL
How it was run: as §1

EIF3H = EIF3H (UniProt O15372)
Chain of EIF3H (O15372 whole entry): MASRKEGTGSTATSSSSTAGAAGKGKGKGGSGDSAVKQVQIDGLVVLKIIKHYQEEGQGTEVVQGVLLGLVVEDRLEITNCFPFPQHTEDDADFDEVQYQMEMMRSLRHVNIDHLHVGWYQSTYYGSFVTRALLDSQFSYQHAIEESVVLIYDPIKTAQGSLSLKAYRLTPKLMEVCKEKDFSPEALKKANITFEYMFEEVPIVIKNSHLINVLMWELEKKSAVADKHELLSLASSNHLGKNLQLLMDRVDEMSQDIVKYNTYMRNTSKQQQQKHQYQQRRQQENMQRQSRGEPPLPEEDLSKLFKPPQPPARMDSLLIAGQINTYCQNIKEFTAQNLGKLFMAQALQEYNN
How it was run: as §1

FAM105A = biological target: T3, FAM105A (UniProt Q9NUU6)
T3 sequence (whole entry): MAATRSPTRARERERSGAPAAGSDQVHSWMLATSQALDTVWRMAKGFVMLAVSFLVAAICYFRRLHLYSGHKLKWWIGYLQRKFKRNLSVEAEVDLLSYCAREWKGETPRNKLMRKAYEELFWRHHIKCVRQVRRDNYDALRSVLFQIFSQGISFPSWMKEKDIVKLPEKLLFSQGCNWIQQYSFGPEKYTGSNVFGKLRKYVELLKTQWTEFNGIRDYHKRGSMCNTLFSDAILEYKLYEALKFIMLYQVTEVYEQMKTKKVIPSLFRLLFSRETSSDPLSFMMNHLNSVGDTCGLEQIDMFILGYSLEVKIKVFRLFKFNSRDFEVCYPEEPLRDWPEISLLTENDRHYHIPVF
How it was run: as §1

OTUB1 = OTUB1 (UniProt Q96FW1)
Chain of OTUB1 (Q96FW1 whole entry): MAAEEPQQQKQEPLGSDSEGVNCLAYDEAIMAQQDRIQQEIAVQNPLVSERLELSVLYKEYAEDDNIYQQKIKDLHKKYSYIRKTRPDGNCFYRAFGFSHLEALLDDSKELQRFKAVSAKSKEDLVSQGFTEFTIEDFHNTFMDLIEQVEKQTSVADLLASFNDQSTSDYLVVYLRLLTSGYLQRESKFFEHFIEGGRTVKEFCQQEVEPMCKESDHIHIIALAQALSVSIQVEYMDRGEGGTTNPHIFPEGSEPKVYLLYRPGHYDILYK
How it was run: as §1

OTUD4 = biological target: T4, OTUD4 (UniProt Q01804)
T4 sequence (whole entry): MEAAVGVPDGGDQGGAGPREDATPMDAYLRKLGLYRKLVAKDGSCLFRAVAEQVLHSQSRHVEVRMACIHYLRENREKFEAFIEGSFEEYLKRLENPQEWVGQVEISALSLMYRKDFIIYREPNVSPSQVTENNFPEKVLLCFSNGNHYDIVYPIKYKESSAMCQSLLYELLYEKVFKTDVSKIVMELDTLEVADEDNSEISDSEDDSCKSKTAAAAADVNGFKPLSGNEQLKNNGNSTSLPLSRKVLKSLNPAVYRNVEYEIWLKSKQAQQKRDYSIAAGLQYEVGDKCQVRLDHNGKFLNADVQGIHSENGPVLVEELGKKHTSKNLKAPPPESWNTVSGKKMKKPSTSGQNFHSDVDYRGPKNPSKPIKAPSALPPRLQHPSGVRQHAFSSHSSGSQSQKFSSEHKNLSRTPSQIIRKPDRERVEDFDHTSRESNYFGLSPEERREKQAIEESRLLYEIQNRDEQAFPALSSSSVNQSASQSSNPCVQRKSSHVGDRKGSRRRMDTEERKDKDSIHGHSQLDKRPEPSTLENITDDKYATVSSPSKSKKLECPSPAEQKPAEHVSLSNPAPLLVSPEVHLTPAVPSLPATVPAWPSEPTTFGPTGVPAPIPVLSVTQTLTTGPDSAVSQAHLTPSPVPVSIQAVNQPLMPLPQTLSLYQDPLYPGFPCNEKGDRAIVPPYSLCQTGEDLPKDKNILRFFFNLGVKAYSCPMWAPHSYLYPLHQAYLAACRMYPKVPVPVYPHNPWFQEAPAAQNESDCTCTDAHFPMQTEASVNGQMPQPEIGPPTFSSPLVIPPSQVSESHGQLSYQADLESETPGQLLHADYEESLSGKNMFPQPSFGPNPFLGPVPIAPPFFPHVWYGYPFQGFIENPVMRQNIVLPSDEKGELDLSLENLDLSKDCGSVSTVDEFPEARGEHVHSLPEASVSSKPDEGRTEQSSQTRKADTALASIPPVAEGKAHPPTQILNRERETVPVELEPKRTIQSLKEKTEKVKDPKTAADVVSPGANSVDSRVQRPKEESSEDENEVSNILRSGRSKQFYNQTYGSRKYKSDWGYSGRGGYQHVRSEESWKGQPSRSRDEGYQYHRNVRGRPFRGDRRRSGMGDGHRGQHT
How it was run: as §1

OTUD5 = biological target: T5, OTUD5 (UniProt Q96G74)
T5 sequence (whole entry): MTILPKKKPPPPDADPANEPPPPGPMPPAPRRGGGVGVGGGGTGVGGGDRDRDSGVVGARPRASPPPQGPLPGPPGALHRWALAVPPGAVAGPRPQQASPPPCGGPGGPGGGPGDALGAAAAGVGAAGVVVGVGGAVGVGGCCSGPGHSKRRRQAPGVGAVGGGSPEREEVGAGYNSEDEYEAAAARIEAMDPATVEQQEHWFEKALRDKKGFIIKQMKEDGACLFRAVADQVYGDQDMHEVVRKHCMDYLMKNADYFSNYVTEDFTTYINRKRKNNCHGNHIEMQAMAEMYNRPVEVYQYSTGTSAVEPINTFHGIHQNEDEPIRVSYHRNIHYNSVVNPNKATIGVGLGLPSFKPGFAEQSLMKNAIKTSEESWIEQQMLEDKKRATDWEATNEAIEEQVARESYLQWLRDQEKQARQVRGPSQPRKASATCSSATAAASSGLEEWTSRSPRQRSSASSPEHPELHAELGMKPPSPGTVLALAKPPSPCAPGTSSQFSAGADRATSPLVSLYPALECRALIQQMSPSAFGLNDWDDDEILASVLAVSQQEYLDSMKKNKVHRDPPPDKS
How it was run: as §1

Measured: log2 ratio of Biotin-Ahx-Ub-VS probe labelling

CN(C)S(=O)(=O)c1ccccc1CNC(=O)CCl
inactive: ALG13 0.242 | ATXN3 -0.137 | EIF3F -0.0947 | EIF3H 0.29 | FAM105A -0.0283 | OTUB1 -0.0251 | OTUD4 -0.249 | OTUD5 -0.29
active: BAP1 -1.09
